EP2 mod = EP2 receptor (human) modulation | P43116 | EP2-expressing cells, cAMP HTRF FRET, PGE2 co-stimulation | induction, % at 25 µM | 260,000 compounds, 0.83% hits;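 active = compounds whose cAMP rise, as percent of the full-agonist control response, exceeds 60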;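 also: rat C6 glioma line stably carrying human EP2 under a CMV promoter; the protocol text gives 20 µM as final concentration; 100% = response of wells given 1 µM PGE2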
NR1D1 modulator = modulates human Rev-erb alpha binding to DNA; P20393; Rev-erbα–FITC-DNA binding, fluorescence polarization, 90 min; activity, % at 10 µM; 370,000 compounds, 0.79% hits;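 active = activity above about 14%, limit read from the data; passing the limit was not always enough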;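 also: 0% = DMSO wells with 35 nM protein and 100% = DMSO wells with 750 nM protein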
Target sequence (P20393 whole entry, looked up): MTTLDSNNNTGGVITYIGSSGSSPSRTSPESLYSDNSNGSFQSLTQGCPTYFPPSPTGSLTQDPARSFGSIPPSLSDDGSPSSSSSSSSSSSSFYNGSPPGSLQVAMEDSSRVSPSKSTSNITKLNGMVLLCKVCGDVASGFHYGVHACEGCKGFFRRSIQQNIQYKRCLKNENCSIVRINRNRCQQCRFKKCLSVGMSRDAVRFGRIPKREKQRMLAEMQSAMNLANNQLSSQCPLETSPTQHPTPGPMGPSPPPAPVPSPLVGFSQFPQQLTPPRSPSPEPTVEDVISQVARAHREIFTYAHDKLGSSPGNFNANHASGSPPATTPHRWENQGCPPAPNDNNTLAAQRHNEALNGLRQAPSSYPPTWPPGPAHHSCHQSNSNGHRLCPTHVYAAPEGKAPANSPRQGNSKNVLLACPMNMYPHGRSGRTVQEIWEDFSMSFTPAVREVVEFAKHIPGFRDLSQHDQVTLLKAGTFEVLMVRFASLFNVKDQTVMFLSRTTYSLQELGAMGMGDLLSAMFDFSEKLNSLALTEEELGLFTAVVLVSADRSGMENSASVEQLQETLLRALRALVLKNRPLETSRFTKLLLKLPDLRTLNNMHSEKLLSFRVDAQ
SKN-1 block = blocks SKN-1 activity in C. elegans; AID 624304; C. elegans VP596 Pgst-4::GFP/RFP ratio, acrylamide-induced, 24 h; inhibition, % at 21.8 µM; 360,000 compounds, 0.49% hits;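 active = interference check ratio from 0.5 to 1.5 plus GFP to RFP signal ratio inhibition reaching or exceeding a fixed threshold, cut at about 30% in these data, passing the limit was not always enough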
RAM network inh = blocks the yeast RAM network; S. cerevisiae dse1pr::URA3 reporter, 5-FOA growth OD615, 2 d; analog-sensitive cbk1-as2 kinase mutant strain; inhibition, % at 50 µM; 190,000 compounds, 1.8% hits;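 active = inhibition above a set limit, 3 SD over mean compound inhibition, cut at about 8.4% in these data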;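 also: 0% = DMSO-only wells with no growth and 100% = 10 µM 1-NA-PP1 full growth; inhibition rescues growth on 5-FOA so higher OD means more RAM inhibition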
PG9 binder = PG9 antibody binding by small molecule. TR-FRET gp120-PG9 antibody binding. inhibition, % at 6.7 µM. 360,000 compounds, 0.43% hits; in the data active = inhibition above about 8.5%
PGE2 EP2 inh = EP2 receptor (human) inhibition; inhibition, % at 25 µM; 260,000 compounds, 0.52% hits; P43116; C6 glioma cells expressing human EP2, cAMP TR-FRET; cells stimulated with saturating PGE2;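 active = percent inhibition above 40 after rounding to a whole number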;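 also: rat C6 glioma host cells with rolipram phosphodiesterase inhibitor present; the protocol text gives 20 µM as final concentration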
Rev-erbA confirm = confirmation of modulators of human Rev-erb alpha DNA binding. shares compounds with NR1D1 modulator. Rev-erb alpha FITC-DNA binding, fluorescence polarization, 90 min. activation, % at 25 µM. 3,000 compounds, 61% hits. AID 1259319;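 active = activation at or above a set limit, or at least 3 SD above the negative control mean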;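 also: 0% = 35 nM protein with DMSO and 100% = 750 nM protein high control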
RORg DNA counter = affects RORgamma DNA binding in a Rev-erb alpha counter-screen | IC50, µM | shares compounds with NR1D1 modulator | purified RORgamma protein-FITC-DNA binding, fluorescence polarization | 910 compounds, 8% hits;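 active = Compounds whose fitted half-maximal concentration for disrupting protein-DNA binding is below 10 micromolar; the record names Rev-erb in its text, so the target is in doubt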
* hit, by the source's call; i = inactive; nt = not tested or not shown; ! = not confirmed by another sample. Most compounds without a hit are left out; they make up all but 2.9% or so of the library.

SMILES	EP2 mod	NR1D1 modulator	SKN-1 block	RAM network inh	PG9 binder	PGE2 EP2 inh	Rev-erbA confirm	others
CCN(CC)C1=CC2=CC(=C(C#N)C#N)CCC2CC1 (stereo not drawn)	-20	66*	-59	6	-7	5	24*
Cc1cccc(C)c1NC(=O)COC(=O)c1cc(-c2cccnc2)nc2ccccc12	-11	19*	12	-1	2	4	21*
O=C(CN1C(=O)c2cccc3cccc1c23)NCc1ccccc1	-26	nt	nt	nt	nt	8	nt
COc1ccc(OC)c(NC(=O)C2CCN(C(=O)c3ccccc3Cl)CC2)c1	1	nt	nt	nt	nt	14	nt
COc1ccc(-n2c(SCC(=O)N3CCCCC3)nnc2-c2ccc(Cl)cc2)cc1	-2	nt	nt	nt	nt	11	nt
O=C(c1cc(F)cc(F)c1)N1CCC(n2nnc3ccccc3c2=O)CC1	-14	nt	nt	nt	nt	7	nt
O=C1COc2ccccc2N1Cc1cccc(F)c1	53	nt	nt	nt	nt	9	nt
CCCc1c(C)nc2ccccc2c1SCCC#N	23	2	11	0	0	7	nt
CCOC(=O)C1=C(N)N2C(=O)C(C)SC2=C(C(=O)OCC)C1c1ccc(O)cc1 (stereo not drawn)	11	-3	-10	nt	-1	8	nt
Cc1nn(CCc2nn[nH]n2)c2nc(C(F)(F)F)cc(C(F)(F)F)c12	40	4	12	0	1	16	nt
CC1CC(C)CN(CCCNC(=O)C2(c3ccccc3F)CC2)C1 (stereo not drawn)	-26	nt	nt	nt	nt	6	nt
COc1ccc(C(C)=O)cc1CC1(C)C(=O)Nc2ccc(OC(F)(F)F)cc21 (stereo not drawn)	nt	7	11	nt	-1	nt	nt
COC(=O)c1cc2c(c3c4cc(F)ccc4n(S(=O)(=O)c4cccc(C)c4)c13)C(=O)N(Cc1ccc(N(C)C)cc1)C2	nt	27*	nt	nt	-1	nt	1
Cc1ccc2nc(SCC(=O)Nc3ccccc3N3CCOCC3)c(C#N)cc2c1	7	28*	8	2	1	nt	18*
CN1/C(=C/C(=S)NC(=O)C2(C)CC2(Cl)Cl)C(C)(C)c2ccccc21 (stereo not drawn)	-49	23*	46	5	0	7	-2
CCn1c(COc2ccccc2C)nnc1SCC(=O)NC	12	nt	nt	nt	nt	14	nt
COc1cc(N=Nc2cccc(S(N)(=O)=O)c2)c2ccccc2c1N	-51	35*	8	nt	-6	79*!	14
O=C(CSCc1ccc(Cl)cc1)N1CCOCC1	3	-2	-1	0	-1	11	nt
CCOC(=O)c1ccc(NC(=O)COc2cc(=O)n(CC)c3ccccc23)cc1	47	28*	-8	5	1	31	27*
Cc1ccc(C(=O)CNc2cccc([N+](=O)[O-])c2)cc1	8	15*	1	1	-3	6	-2
Cc1ccc2[nH]c(=O)c(CN(Cc3ccc4c(c3)OCO4)S(=O)(=O)c3ccccc3Cl)cc2c1	29	nt	nt	nt	nt	11	nt
Cc1cccc2cc3c(N)c(C(=O)NCc4ccco4)sc3nc12	-77	nt	nt	nt	nt	13	nt
CCN(CC)C(C)c1ccc(C(=O)OC)o1 (stereo not drawn)	-4	nt	nt	nt	nt	22	nt
COc1cc2ccccc2cc1C(=O)Nc1ccc(Cl)cn1	nt	31*	4	nt	0	nt	17
CCOc1ccc2nc(SCC(=O)Nc3ccc(S(=O)(=O)N4CCCC4)cc3)c(C)cc2c1	15	25*	5	nt	0	9	17
SMILES	EP2 mod	NR1D1 modulator	SKN-1 block	RAM network inh	PG9 binder	PGE2 EP2 inh	Rev-erbA confirm	others
CN(C)Cc1cc(C(C)(C)C)cc(C(C)(C)C)c1O	10	6	-2	nt	-2	11	nt
CC(=O)NNC(=O)Cn1nnc(-c2ccccc2)n1	-3	nt	nt	nt	nt	7	nt
Nc1ccc(-c2nc3ccc(N)cc3s2)cc1	-14	-10	6	nt	1	10	nt
O=C(O)/C=C/c1cn(-c2ccccc2)nc1-c1cc2ccccc2oc1=O	-4	0	-2	nt	0	1	nt
CCC(=O)Nc1nnc(SCC(=O)c2ccc3c(c2)Cc2ccccc2-3)s1	29	44*	0	6	7	nt	17*
Cc1cc(=O)oc2cc(OCC(=O)Nc3ccc(S(=O)(=O)N(C)C)cc3)ccc12	-6	23*	8	nt	-1	8	30*	RORg DNA counter=>40
Cn1c2ccccc2c2cc(C(=O)OCC(=O)N3CC(=O)Nc4ccccc43)sc21	-35	74*	46*	4	2	53*	62*
CCc1cc2c(=O)c(-c3nc4ccccc4n3C)c(COCC(=O)O)oc2cc1O	7	1	2	2	0	14	nt
COc1ccc(C(=O)Nc2ccc(-c3ccc(NC(=O)c4ccc(OC)cc4)c(OC)c3)cc2OC)cc1	-17	29*	12	8	0	9	5
COc1cccc(-c2cc(C(=O)Nc3c(C)nn(Cc4ccccc4)c3C)no2)c1	-27	4	25	1	nt	7	nt
CCOC(=O)c1ccc(N/C=C\C(=O)c2cccc(OC)c2)cc1	6	27*	-7	10*	2	3	5
COc1ccc(N2CCN(C(=O)c3ccc(Cn4c(=S)[nH]c5ccc(N6CCOCC6)cc5c4=O)cc3)CC2)cc1	34	42*	-10	5	0	8	12
CCN(CC)C(=O)Cn1c(C)c(/C=C/c2cc[n+](C)cc2)c2ccccc21	nt	158*	-3	nt	-14	nt	139*	RORg DNA counter=>40
O=[N+]([O-])c1cc(-c2cnc3ccccc3n2)ccc1Cl	9	93*	-10	0	-2	12	68*	RORg DNA counter=>40
CCN(CC)CCCNc1ccc2ncn3c4ccc(O)cc4c(=O)c1c23	nt	92*	-48	nt	-19	nt	50*
Cc1cccc(C)c1OC(=O)CSc1nnc(-c2ccccc2O)o1	14	29*	-11	5	5	9	26*
O=C(Nc1cccc2ccccc12)N1CCCCC1	14	nt	nt	nt	nt	16	nt
CC1CCN(c2ccc3c(c2)S(=O)(=O)c2cccc(C(=O)NC[C@@H]4CCCO4)c2C3=O)CC1	nt	18*	28	nt	-2	nt	5
CC(=O)Nc1ccccc1-c1nnn(CC(=O)NC2CCCC2)n1	-15	nt	nt	nt	nt	4	nt
CC(C)CCn1c(SCC(=O)NC2CC2)nc2cc(Cl)ccc2c1=O	nt	20*	7	nt	0	nt	11
CC(C)c1nc2sc3c(SCC(N)=O)ncnc3c2c2c1CCC2	58	869*	9	nt	-2	16	711*	RORg DNA counter=>40
CSc1ccc(C2C(C#N)=C(N)Oc3c2ccc(=O)c2c(C)oc(C)c32)cc1 (stereo not drawn)	-7	-1	5	1	-2	10	nt
O=C(CCS(=O)(=O)c1ccccc1)Nc1ccccc1-c1nc2ccccc2s1	30	44*	10	3	-1	4	40*	RORg DNA counter=2.1*

Screening data as filed in PubChem BioAssay.
